39 compounds from the supplement of paper PMC12024529 can be followed below.

Values joined by “and” are separate entries in the source; they are usually repeats but may differ in a detail not shown here. Identical values can stand only once.

The subject of this assay is HEK293 WT BDD-FVIII-Gluc. The assay is described as follows: secreted FVIII-Gluc luciferase Z-score vs DMSO control; higher = more FVIII-Gluc secretion. The note with it: 5 µM. On the procedure: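 Natural plant-compound library (480 compounds, ST catalogue IDs) screened on HEK293 cells stably expressing WT BDD-FVIII-Gaussia luciferase fusion at 5 µM. Secreted Gluc activity in the medium is given as a Z-score relative to DMSO controls.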
For the compound `CCC12CCCN3CCc4c(n(c5ccccc45)C(O)(C(=O)OC)C1)C32` (centres undefined), the “secreted FVIII-Gluc luciferase Z-score” value was 0.301.
Next, `O=C(CCc1ccc(O)cc1)c1c(O)cc(O)cc1O[C@@H]1O[C@H](CO)[C@@H](O)[C@H](O)[C@H]1O`: 0.224 and 0.244; `NC(Cn1ccc(=O)c(O)c1)C(=O)O` (centres undefined): 0.208; `O=C(O)/C=C/c1ccc(O)c(O)c1`: -0.126.
As for `C=C1CC23C[C@@]1(O)CCC2C12C=CC(O)C(C)(C(=O)O1)C2[C@@H]3C(=O)O` (some centres undefined), the figure is -0.216; as for `O=C(O)CCCC[C@@H]1SC[C@@H]2NC(=O)N[C@@H]21`, 0.929; as for `CO[C@H]1/C=C/O[C@@]2(C)Oc3c(C)c(O)c4c(O)c(c(C=O)c(O)c4c3C2=O)NC(=O)/C(C)=C\C=C\[C@H](C)[C@H](O)[C@@H](C)[C@@H](O)[C@@H](C)[C@H](OC(C)=O)[C@@H]1C`, 1.13.
Next, `COc1cc2c3cc1Oc1c(OC)c(OC)cc4c1[C@@H](Cc1ccc(O)c(c1)Oc1ccc(cc1)C[C@@H]3N(C)CC2)N(C)CC4`: 0.165; `Cn1ccc(O)c(C#N)c1=O`: 0.00283; `Nc1nc2c(c(=O)[nH]1)N=C(CNc1ccc(C(=O)NC(CCC(=O)O)C(=O)O)cc1)CN2` (centres undefined): 0.62.
With `COc1ccc2c(c1OC)C(=O)O[C@@H]2[C@H]1c2c(cc3c(c2OC)OCO3)CCN1C`, the “secreted FVIII-Gluc luciferase Z-score” value is -0.0362.
Next, `CC[C@H](/C=C/[C@@H](C)[C@H]1CC[C@H]2[C@@H]3CC=C4C[C@@H](O)CC[C@]4(C)[C@H]3CC[C@]12C)C(C)C`: 0.586.
For `COc1cccc(-c2cc(=O)c3cc(O)ccc3o2)c1`, the “secreted FVIII-Gluc luciferase Z-score” value was 0.695.
As for `COc1cc(C(=O)OC2CC(C)=CCC3(C)CCC(O)(C(C)C)C23)ccc1O` (centres undefined), the figure is -0.405; as for `Nc1ncnc2c1ncn2[C@@H]1O[C@H](COP(=O)(O)OP(=O)(O)O)[C@@H](O)[C@H]1O`, 0.0418.
As for `CO[C@@H]1[C@@H](OC2OC(C)C(OC3CC(C)(O)C(O)C(C)O3)C(N(C)C)C2O)[C@@H](CC=O)C[C@@H](C)[C@@H](OC2CCC(N(C)C)C(C)O2)/C=C/C=C/C[C@@H](C)OC(=O)C[C@H]1O` (some centres undefined), the figure is 0.36.
As for `C[C@H](C(=O)O)c1cccc(C(=O)c2ccccc2)c1`, the “secreted FVIII-Gluc luciferase Z-score” value amounted to 0.342.
Next, `Nc1ncnc2c1ncn2[C@H]1C[C@H](O)[C@@H](CO)O1`: 1.23; `Cc1ccc2oc(-c3ccccc3)c(O)c(=O)c2c1`: 1.13.
As for `COc1cc([C@@H]2Oc3cc(C4Oc5cc(O)cc(O)c5C(=O)[C@H]4O)ccc3O[C@H]2CO)ccc1O` (some centres undefined), the figure is 0.0424.
As for `O=c1oc2c(O)c(O)cc3c(=O)oc4c(O)c(O)cc1c4c23`, the figure is 0.53.
Consider `CC(=O)OCC1OC(Oc2cc(OC(C)=O)c3c(=O)cc(-c4ccc(OC(C)=O)c(OC(C)=O)c4)oc3c2)C(OC(C)=O)C(OC(C)=O)C1OC(C)=O` (centres undefined), for which the “secreted FVIII-Gluc luciferase Z-score” value was -0.756.
Next, `COc1c(-c2ccc(O)c(O)c2)oc2cc(O)cc(O)c2c1=O`: -0.415.
As for `Nc1nc2ncc(CNc3ccc(C(=O)NC(CCC(=O)O)C(=O)O)cc3)nc2c(=O)[nH]1` (centres undefined), the figure is -0.865; as for `CC1(C)S[C@@H]2[C@H](NC(=O)C(N)c3ccccc3)C(=O)N2[C@H]1C(=O)O` (some centres undefined), -0.57.
As for `CC(C)[C@@H]1CC[C@@H](C)C[C@H]1OC(=O)[C@@H](C)O`, the figure is -0.146; as for `COc1ccc2c(=O)c(-c3ccccc3)coc2c1`, 1.15; as for `O=c1cc(-c2ccccc2)oc2cc(O[C@@H]3O[C@H](CO)[C@@H](O)[C@H](O)[C@H]3O)c(O)c(O)c12`, -0.188.
Consider `COc1ccc2[nH]c(=O)c3c(c2c1)OC(C)(C)C=C3`, for which the “secreted FVIII-Gluc luciferase Z-score” value is -1.14.
Next, `C[C@H]1[C@H](C)CC[C@]2(C(=O)O)CC[C@]3(C)C(=CCC4[C@@]5(C)C[C@@H](O)[C@H](O)[C@@](C)(CO)[C@@H]5CC[C@]43C)[C@H]12` (some centres undefined): -0.822; `CC(C)(S)[C@H](N)C(=O)O`: 0.41.
Take `COc1cc(O)c2c(=O)cc(-c3ccccc3)oc2c1`: the “secreted FVIII-Gluc luciferase Z-score” value stood at 1.12.
Next, `O=c1cc(-c2ccc(O)cc2)oc2cc(O)cc(O)c12`: 0.864; `O=C(/C=C/c1ccc(O)c(O)c1)O[C@@H]1CC(O)(C(=O)O)CC(O)C1O` (some centres undefined): 0.588.
Take `COc1cc2oc(=O)cc(C)c2cc1OC`: the “secreted FVIII-Gluc luciferase Z-score” value was found to be 0.58.
`O=c1c(O)c(-c2ccc(O)c(O)c2)oc2c(O[C@@H]3O[C@H](CO)[C@@H](O)[C@H](O)[C@H]3O)c(O)cc(O)c12`: the “secreted FVIII-Gluc luciferase Z-score” value stood at 1.19.
As for `COc1ccc2c(c1OC)C(Cc1ccccc1)N1CCc3cc4c(cc3C1C2)OCO4` (centres undefined), the figure is 0.496; as for `Nc1ccn([C@@H]2O[C@H](CO)[C@@H](OP(=O)(O)O)[C@H]2O)c(=O)n1`, -0.278.
Next, `CC(C)C1=CC2=CCC3C(C)(C(=O)O)CCC[C@]3(C)C2CC1` (some centres undefined): 0.107.
